50 compounds from PubChem BioAssay AID2685 (National Center for Advancing Translational Sciences (NCATS), 2010) can be followed below.

Structures are written as SMILES. Hit rate of the full screen: of about 320,000 compounds, about 2,100 (0.66%) were called active. Not shown: some 53% with an inconclusive outcome. The call rests on the fitted dose curve; in most records, active means well fitted inhibition curve with a large enough effect in the signal ratio, with a control signal flat (not every such curve was filed as active); inconclusive means small, poorly fitted or top-dose-only effect, or effect the other way, or a change in a side signal; inactive means flat fitted curve, though single readings scatter; the % refers to the signal ratio. Shown is part of a subset that was picked to be rich in actives.
Potency means the concentration at half of the fitted maximal effect.

This assay can be described thus: qHTS Assay for Lipid Storage Modulators in Drosophila S3 Cells.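 On cell number change: cells counted by Cell Tracker Red CMTPX staining in the red channel.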 On lipid storage change, negative = inhibition: on the % scale 0 is the no-effect control and ±100 the full control effect. To be noted: BODIPY lipid droplet fluorescence, 18-24 h, cells fed with added oleic acid; cell number change: measured here: cell count max response; series mostly up to 46.1 µM; lipid storage change, negative = inhibition: at the top concentration. From the text: NIH Molecular Libraries Probe Production Centers Network [MLPCN] NIH Chemical Genomics Center [NCGC] MLPCN Grant: 1 R03 MH085686-01 Assay Submitter (PI): Beller, Mathias; Max-Planck-Institut fur Biophysikalische Chemie NCGC Assay Overview: Storing lipids as a reservoir for energy or the anabolism of elementary metabolites is a common feature of probably all cells and is conserved from bacteria to humans. The universal cellular lipid storage organelle is the so-called lipid storage droplet (LD). Although ubiquitous, LDs share a simple structure composed of a hydrophobic core that harbors the storage lipids, which is shielded by a droplet-specific phospholipid monolayer to which proteins are attached. The current model of LD biogenesis involves an incorporation of the lipid core into the membrane leaflets of the endoplasmic reticulum (ER) followed by a subsequent budding-like maturation of a LD, which ultimately pinches off. Once released, LD volume can increase by localized lipogenesis or fusion of existing droplet. Storage lipids are re-mobilized enzymatically by lipase activity. Lipase regulation in the adipocyte is heavily studied and involves multiple components including catecholamine signaling, the LD-associated proteins Perilipin and comparative gene identification (CGI-58) and at least two lipases named hormone sensitive lipase (HSL) and adipocyte triglyceride lipase (ATGL). LD regulation outside of the adipocyte is poorly understood and only few components are known. However, there is an urgent need to learn more about ectopic fat depots as mislocalized storage of lipids, for example in the liver or muscle, is an eminent health problem associated with insulin resistance or the metabolic syndrome. We developed a laser-scanning cytometer assay to enable 1,536-well screening and combined the results of the small molecules screen with an RNAi database based on lipid storage.
Triacsin C (Sigma-Aldrich T-4540), an inhibitor of long-chain fatty acyl CoA synthetase that blocks synthesis of triglycerides, was used as a positive control for lipid under-storage. A total of 23 nL of compound solution of different concentrations were transferred to the assay plates using a Kalypsys pin tool equipped with a 1,536-pin array containing 10-nL slotted pins (FP1S10, 0.457-mm diameter, 50.8 mm long; V&P Scientific). One microliter of oleic acid (400 uM) was added, and the plate was lidded with stainless steel rubber gasket lined lids containing pinholes. […] Fluorescence was detected by excitation of the fluorophores with a 488-nm laser on an Acumen Explorer (TTP Lab Tech). The total intensity in channel 2 (500-530 nm) reflected lipid droplet accumulation. Cells were detected using channel 3 (575-640 nm) with 5-um width and 100-um depth filters. The ratio of the number of objects in PMT channel 2 over the number of objects in PMT channel 3 was also calculated. Percent activity was computed relative to an internal control (100% inhibited lipid droplet deposition due to the presence of 20 uM Triacsin C), which was added to 32 wells/plate.
For orientation: In qHTS, concentration-response curves come from the screen itself.
Consider `CN(Cc1ccco1)c1ncnc2ccc(-c3ccc4c(c3)OCCO4)cc12`, for which the “lipid storage change, negative = inhibition” value is 25% (inactive).
With `COc1ccc(C(NC(=O)C(C)(C)C)NC(=O)C(C)(C)C)cc1`, the “lipid storage change, negative = inhibition” value is 1.97% (inactive) and the cell number change turned out to be -2.15%.
Regarding `CC(C)N(Cc1ccccc1)C(=O)COc1ccccc1`, the “lipid storage change, negative = inhibition” value was 12.5% (inactive) and the cell number change is 2.07%.
As to `CCCCc1nnc(NC(=O)CSc2nc(O)c(-c3ccccc3)c(=O)[nH]2)s1`, the “lipid storage change, negative = inhibition” value was -3.64% (inactive) and the cell number change was -17.7%.
On the same counts, the results for `C1CCCCCC(NCCN2CCNCC2)CCCCC1` are 2.81% (inactive) and 2.58%.
Taken in the same sequence, the figures for `Cc1cc(C)nc(NC(C)(C)C(=O)O)n1` were -23.2% (inactive) and 0.119%.
Regarding `COc1cc([N+](=O)[O-])ccc1N/C=C/C(=O)c1cccs1`, the Potency was 11.6 µM (active) and the cell number change was determined as -11.2%.
For the compound `N#C/C(=C/c1ccccc1)C(=O)NCc1ccccc1`, the Potency was 2.59 µM (active) and the cell number change is 18.6%.
Take `CCOC(=O)N=S(N)(=O)c1ccc(Cl)cc1` (centres undefined): the call was inactive and the cell number change is -0.647%.
Take `COc1ccc(-n2nc(C(=O)NCC(=O)N3CCN(Cc4ccccc4)CC3)c3ccccc3c2=O)cc1`: the Potency was 0.651 µM (active) and the cell number change amounted to 5.41%.
As for `CCCCn1c(-c2ccc(C(C)(C)C)cc2)nc2cc3[nH]c(=O)c(C(C)C)nc3cc21`, the “lipid storage change, negative = inhibition” value is -35.3% (inactive) and the cell number change was -12.9%.
On to `COCCNC(=O)CN1CCC(NC(=O)c2ccco2)CC1`, for which the “lipid storage change, negative = inhibition” value was 6.44% (inactive) and the cell number change was determined as -1.29%.
On the same counts, the results for `CCOC(=O)c1c(C)[nH]c(C(=O)CN2C(=O)NC3(CCCC3)C2=O)c1C` are 3.01% (inactive) and -4.44%.
Taken in the same sequence, the figures for `CCOC(=O)c1c(-c2ccccc2)csc1NC(=O)C1CCCO1` (centres undefined) were -8.83% (inactive) and -4.26%.
Taken in the same sequence, the figures for `O=c1oc(-c2cccs2)nc2sc3c(c12)CCC3` were -1.18% (inactive) and 1.06%.
Take `COc1ccc(C(c2c(NC(=O)c3ccco3)sc(C)c2C)N2CCOCC2)cc1OC` (centres undefined): the “lipid storage change, negative = inhibition” value is 8.2% (inactive) and the cell number change was -1.23%.
For `CC(=O)N1N=C(c2ccccc2)OC12CCCC2`, the “lipid storage change, negative = inhibition” value was 1.79% (inactive) and the cell number change is 3.13%.
On the same counts, the results for `COC(=O)c1sccc1N/N=C/c1cccc(Oc2ccccc2)c1` are 10.2% (inactive) and -12.1%.
`COC(=O)[C@H](CCSC)NC(=O)Nc1cc(C)ccc1C`: the compound was called inactive.
Turning to `CCC(C)C(=O)Nc1ccc(OC)cc1OC` (centres undefined), the Potency is 23.1 µM (active) and the cell number change is 17.4%.
Turning to `COc1nc(N2CCCC2)nc(-n2nnc(C(C)=O)c2C)n1`, the “lipid storage change, negative = inhibition” value was 5.12% (inactive) and the cell number change is 9.7%.
Turning to `CCCn1c(-c2ccc(OC)cc2)nc2c(=O)n(C)c(=O)[nH]c21`, the Potency was 29.1 µM (active) and the cell number change was 11.6%.
In the case of `O=C(CCN1CCCCCC1)Nc1ccc(F)cc1`, the “lipid storage change, negative = inhibition” value was -0.0849% (inactive) and the cell number change stood at -3.75%.
As for `COc1cc(C(=O)NCCC2=CCCCC2)ccc1OC1CCN(C(C)=O)CC1`, the call was inactive and the cell number change was 8.8%.
As for `CCOc1ccc(CNc2ccc(N3CCN(Cc4ccccc4)CC3)cc2)cc1`, the Potency is 2.31 µM (active).
As for `CN=C1S/C(=C\c2ccc(Sc3ccc(Cl)cc3)o2)C(=O)N1C`, the “lipid storage change, negative = inhibition” value was 13.4% (inactive).
Turning to `CCN(CCCNC(=O)C1CCN(S(=O)(=O)c2cnc[nH]2)CC1)c1ccccc1`, the compound was classed as inactive.
Still for that read-out and setting: next, `COc1cc(OC)cc(C(=O)N(Cc2nc(-c3cccc(C)c3)no2)C(C)C)c1`: “inactive”.
In the case of `COc1ccc(OCC(O)CN2CCCCCC2)cc1` (centres undefined), the “lipid storage change, negative = inhibition” value was -0.764% (inactive) and the cell number change came out at 9.25%.
`CCN(CC)C(=O)CSc1nnc(-c2ccco2)n1Cc1ccco1`: the “lipid storage change, negative = inhibition” value is 13.9% (inactive) and the cell number change was -5.34%.
With `CCn1c(CCNC(=O)c2ccco2)nc2ccccc21`, the “lipid storage change, negative = inhibition” value is 2.45% (inactive) and the cell number change was -11.3%.
`Clc1cccc(Cl)c1NC1=NCCC1`: the “lipid storage change, negative = inhibition” value was -9.95% (inactive) and the cell number change is 6.79%.
On the same counts, the results for `CCn1c(NCc2ccco2)nc2c1c(=O)n(C)c(=O)n2C` are 2.27% (inactive) and -2.38%.
On the same counts, the results for `COc1ccc(NC(=O)CN(C)C(=O)c2cn(-c3ccccc3)nc2-c2ccc(F)cc2)cc1` are -10.5% (inactive) and -10.6%.
Taken in the same sequence, the figures for `COc1ccc(-c2nnn(CC(=O)N3CCN(c4ccc(F)cc4)CC3)n2)cc1` were -12.3% (inactive) and 0.734%.
For the compound `COCc1cc(C)nc(SCC(=O)Nc2ccc3c(c2)OCCO3)c1C#N`, the compound was called inactive and the cell number change is 16.8%.
As for `COc1ccc(/C=C2\SC(=S)N(CCC(=O)N3CCCCC3CCO)C2=O)cc1` (centres undefined), the Potency is 20.6 µM (active) and the cell number change was -3.06%.
In the case of `COCCCNC(=O)CC(NS(=O)(=O)c1ccc(Cl)cc1)c1ccco1` (centres undefined), the Potency was 32.6 µM (active).
In the case of `CCOCCCNS(=O)(=O)c1cc2[nH]c3c(c2cc1C)C(=O)CC(C)(C)C3`, the “lipid storage change, negative = inhibition” value was 15.5% (inactive) and the cell number change was 16.9%.
As to `CCn1cc(C(=O)NCC(OC)OC)c(=O)c2cc(S(=O)(=O)N3CCOCC3)ccc21`, the “lipid storage change, negative = inhibition” value is 11.9% (inactive).
Still for that read-out and setting: next, `COc1ccc(N=C2CCS(=O)(=O)c3sccc32)cc1`: 18.8% (inactive).
As for `O=c1c2[nH]c3ccc(F)cc3c2ncn1Cc1ccncc1`, the “lipid storage change, negative = inhibition” value is 4.58% (inactive) and the cell number change is 1.6%.
For the compound `O=C(O)CC1S/C(=N/N=C/c2ccc(Br)cc2)N(c2ccccc2)C1=O` (centres undefined), the compound was called inactive and the cell number change turned out to be -1.06%.
With `Cc1cc(=O)n2nc(N3CCC(C(=O)NCCc4ccccc4)CC3)sc2n1`, the “lipid storage change, negative = inhibition” value was 16.9% (inactive) and the cell number change is 7.93%.
On to `CC(=O)N(Cc1ccco1)C1(C(=O)NC2CCCCC2)CCCCC1`, for which the result was inactive and the cell number change amounted to -0.0608%.
Take `Cc1ccc2nc3c(c(Nc4ccccc4)c2c1)CCC3`: the “lipid storage change, negative = inhibition” value is 3.77% (inactive).
Consider `N#Cc1ccc2c(c1)nc1ccccn12`, for which the call was inactive and the cell number change was 11.1%.
As for `COC(=O)c1sccc1NC(=O)COc1ccc(F)cc1Cl`, the call was inactive and the cell number change was 0.149%.
In the case of `O=C(O)Cn1cc(C(=S)N2CCOCC2)c2ccccc21`, the Potency is 23.1 µM (active) and the cell number change was -0.629%.
For the compound `Cn1ccs/c1=N\S(=O)(=O)c1ccc(F)cc1`, the outcome was inactive.
